The whole screen tested about 69,000 compounds, of which about 8,600 (12%) showed an effect of 50% or more. The sample holds strong results, similar compounds and a random draw of the others, so the mix is not that of the screen.
test system: Plasmodium berghei; assay: Screen against P. berghei liver stage (PbLuc), transformed with Luciferase, at 10uM; assay type: functional, HepG2; settings: tested at 10 uM

| SMILES | INHIBITION |
| --- | --- |
| COc1ccc(C2CCCN2C(=O)NCCNc2ccccn2)cc1 (centres undefined) | -21.2% |
| COc1nccc(C(F)(F)F)c1C(=O)O | 4.12% |
| Cc1nccc([C@@H]2C[C@@H]3CCN(S(=O)(=O)N(C)C)C[C@H]3O2)n1 | 26.3% |
| Nc1nc(C2CCN(C(=O)c3cscn3)CC2)cs1 | 34.7% |
| CCC(=O)N1CCC(c2ncc3c(n2)CCNC3)CC1 | 37.6% |
| CC(CN(C)C(=O)c1cn(C)nc1-c1ccc(F)cc1F)C(=O)O (centres undefined) | 24.4% |
| O=C(c1ccc2ccccc2n1)N1CCC2(CCN2c2ncccn2)C1 (centres undefined) | -47% |
| c1cc(CNCc2ccnc(N3CCOCC3)c2)c2c(c1)OCCO2 | 9.48% |
| Cc1nn(C)c(N2CCOCC2)c1CNC1CCC(O)CC1 (centres undefined) | 9.14% |
| Cc1nc(-c2nnc[nH]2)sc1C(=O)N1CCCC1c1ccsc1 (centres undefined) | 72.5% |
| Cc1cc(C(=O)N2CCN(c3nc4c(C(C)C)cccc4s3)CC2)no1 | 90.4% |
| CCOc1cc(Cl)ccc1CNC(=O)N(C)CC(C)(C)O | 25.2% |
| Cc1cc(C)n(CC2CN(CC(=O)NC3CCOCC3)CCO2)n1 (centres undefined) | 36.1% |
| COc1ccc(NS(=O)(=O)c2cnc(NC(C)=O)s2)cc1 | 50.7% |
| CN(C)S(=O)(=O)N1CCCC(C)(c2ncc(C(N)=O)s2)C1 (centres undefined) | 23.9% |
| CN(C)C(=O)CS(=O)(=O)Cc1cc(Cl)c2c(c1)OCCCO2 | 21.8% |
| COc1cc(CNCc2ccnc(N3CCOCC3)c2)cc(OC)c1 | 19.2% |
| COCCN1CCN(c2ccc3ccc(C(=O)NC4CC4)cn23)CC1 | 18.6% |
| Cc1cc(N2CCC(CC(N)=O)CC2)nc(-c2ccncc2)n1 | 16.1% |
| NC(=O)CN1CCOCC(Cc2cccc(F)c2)C1 (centres undefined) | -44.2% |
| COc1cccc(C=CCCN2CCC(C(=O)N3CCCC3)CC2)c1 | -16.1% |
| CC(C)c1nc(CNC2CCN(C(=O)OC(C)(C)C)CC2)cs1 | 47% |
| OC1(CN2CCOC(CNc3cccnn3)C2)CCCCC1 (centres undefined) | 25.4% |
| COc1ccc(N(C(=O)c2cnc(C)cn2)C(C)C)cc1F | 62.4% |
| CN(C)C(=O)NCc1ncn2c1CN(Cc1ccco1)CCC2 | 28.2% |
| COc1ccc(-c2c[nH]c(C3CC(=O)N(CC(C)C)C3)n2)cc1 (centres undefined) | -15% |
| CCN(CC)CCCN1CCN(c2nc(C)cnc2C)CC1 | 71.1% |
| COCC(=O)N1CCCCC1c1nc(C)c2c(n1)N(C1CC1)C(=O)CC2 (centres undefined) | 36.9% |
| O=C(CC1CC1)N1CC[C@H]2[C@@H]1CCC(=O)N2Cc1ccncc1 | 29% |
